Source: PMC3795721, “Screening for Protein-DNA Interactions by Automatable DNA-Protein Interaction ELISA”

These sequences were tested against AT4G31550 (Arabidopsis thaliana, UniProt Q9SV15 228-325) (assay: DPI-ELISA; DPI-ELISA, streptavidin 384-well plate, 1-2 pmol biotinylated dsDNA per well, crude native E. coli extract, anti-His detection; buffer as in Brand et al. [46],; high values mean tight binding). Conditions: tags: C-terminal His (pET-DEST42); label: 5' biotin on forward strand; dsDNA, one strand shown.
AT4G31550, sequence (Q9SV15 228-325): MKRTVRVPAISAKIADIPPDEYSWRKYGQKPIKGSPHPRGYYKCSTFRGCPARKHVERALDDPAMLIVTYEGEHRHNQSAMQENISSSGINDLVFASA

**Q.** With AAAAAAACTTCTGTCCCTGTTCCCGTAAAA as the sequence, how does the binding signal read?
**A.** Its binding signal is 0.55 ± 0.127 absorbance.

**Q.** AAAAAACTGTCTGTCCTATATCACTTAAAA was tested. Which binding signal did it give?
**A.** The binding signal was 0.66 ± 0.099 absorbance.

**Q.** How did the binding signal turn out when AAAAAATCGCGAACGTACGTCCGCGGAAAA was run?
**A.** The binding signal was 0.51 ± 0.113 absorbance.

**Q.** For AAAAAAGACCGCAGCAAGAATTAAATAAAA, which binding signal is on record?
**A.** The binding signal was 0.49 ± 0.141 absorbance.

**Q.** For AAAAAAGGGCCCACTATCGACGTCAAAA, which binding signal is on record?
**A.** Its binding signal is 0.605 ± 0.134 absorbance.

**Q.** With AAAAAAACATCCACACCCGCGGCGCGAAAA as the sequence, how does the binding signal read?
**A.** Its binding signal is 0.56 ± 0.141 absorbance.

**Q.** Which binding signal does the source give for AAAAAACGCATCATAGCTACGCCCCAAAAA here?
**A.** Its binding signal is 0.62 ± 0.0849 absorbance.

**Q.** How did the binding signal turn out when AAAAAACCTTACTGTTGATTCTGGTTAAAA was run?
**A.** Its binding signal is 0.635 ± 0.134 absorbance.

**Q.** With AAAAAACCTACGATGGTTCTGATCTTAAAA as the sequence, how does the binding signal read?
**A.** The binding signal was 0.655 ± 0.12 absorbance.

**Q.** Which binding signal does the source give for AAAAAACGCCTTATGCCTCCCGCTCGAAAA here?
**A.** The binding signal was 0.675 ± 0.0354 absorbance.

**Q.** AAAAAATATGTTTTCGCTTTATTCTTAAAA was tested. Which binding signal did it give?
**A.** Its binding signal is 0.52 ± 0.099 absorbance.

**Q.** How did the binding signal turn out when AAAAAATGTTTTTTAGAGGTGTGCAAAAAA was run?
**A.** The binding signal was 0.57 ± 0.0849 absorbance.

**Q.** Which binding signal does the source give for AAAAAATTTTGTGGTGTTTCGCCACCAAAA here?
**A.** The binding signal was 0.715 ± 0.0495 absorbance.

**Q.** With AAAAAAGGTTTAGCCCATGCCTGTGCAAAA as the sequence, how does the binding signal read?
**A.** Its binding signal is 0.645 ± 0.12 absorbance.

**Q.** With AAAAAATTCTTACTTTTGTCTTTACTAAAA as the sequence, how does the binding signal read?
**A.** Its binding signal is 0.79 ± 0.156 absorbance.

**Q.** Which binding signal does the source give for AAAAAATCGCACTGCCGCCGATGGCTAAAA here?
**A.** The binding signal was 0.625 ± 0.134 absorbance.

**Q.** For AAAAAATTACTATTACACACTTGGGGAAAA, which binding signal is on record?
**A.** Its binding signal is 0.6 ± 0.127 absorbance.

**Q.** AAAAAAGCTTTCAACATCTGCGTCCAAAAA was tested. Which binding signal did it give?
**A.** Its binding signal is 0.42 ± 0.0424 absorbance.

**Q.** AAAAAACCCGCCGTCGTGATTATCACAAAA was tested. Which binding signal did it give?
**A.** Its binding signal is 0.73 ± 0.0707 absorbance.

**Q.** AAAAAACTGCTAATCGGTGACCCGATAAAA was tested. Which binding signal did it give?
**A.** Its binding signal is 0.745 ± 0.00707 absorbance.

**Q.** For AAAAAATATGCTACTCCACCTTGATGAAAA, which binding signal is on record?
**A.** The binding signal was 0.67 ± 0.156 absorbance.

**Q.** For AAAAAAACGATACGGTATCTAGAAAA, which binding signal is on record?
**A.** The binding signal was 0.525 ± 0.0495 absorbance.

**Q.** For AAAAAATGGTACTCAGAGTTATAGACAAAA, which binding signal is on record?
**A.** Its binding signal is 0.66 ± 0.141 absorbance.

**Q.** With AAAAAAGGAAAACGAGTTCATCTGGTAAAA as the sequence, how does the binding signal read?
**A.** Its binding signal is 0.585 ± 0.134 absorbance.
